Most compounds without a hit are left out; they make up all but 0.4% or so of the library.
GAA inh – qHTS Assay for Inhibitors of Human alpha-Glucosidase as a Potential Chaperone Treatment of Pompe Disease. purified human GAA, 4-MU-alpha-glucoside fluorescence. Potency, µM (titrated, usually from 76.9 µM), without a hit: at the highest dose activity change, negative = inhibition, most hits filed as inhibitors. hit rate 0.005% among 200,000. AID 1466, 2008;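 also: potency is read from the fitted curve at half-maximal effect; plate controls were uninhibited enzyme wells for no effect and no-enzyme background for full effect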
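Fluorogenic assay: 4 nM human alpha-glucosidase with 400 uM 4-methylumbelliferyl-alpha-D-pyranoside in 50 mM citrate/phosphate, 0.005% Tween-20, pH 5.0, 20 min at room temperature. Compounds tested up to 77 uM; AC50 from Hill fits.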
GAA glycogen mod – qHTS Assay for Inhibitors and Activators of Human alpha-Glucosidase Cleavage of Glycogen; Lysosomal alpha-glucosidase (Homo sapiens), P10253; recombinant GAA, glycogen substrate, Amplex Red glucose oxidase fluorescence; Potency, µM (doses to about 76.4 µM), for inactives: top-dose activity change, negative = inhibition, usual class: inhibitors; hit rate 0.38% among 300,000; AID 2100, 2009;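 also: potency is read from the fitted curve at half-maximal effect; 0% = full enzyme reaction and -100% = no-enzyme basal signal; the screen sought inhibitors and activators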
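Recombinant human alpha-glucosidase (4 nM final) hydrolysed bovine liver glycogen (30 ug) for 40 min at 37 C in pH 5.0 citrate/phosphate with 0.01% Tween-20. Released glucose detected by glucose oxidase/Amplex Red, Ex 573/Em 610 nm. Compounds up to 77 uM; AC50 from Hill fits.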
aGlu spleen mod – qHTS Assay for Inhibitors and Activators of Human alpha-Glucosidase From Spleen Homogenate; Lysosomal alpha-glucosidase (Homo sapiens), P10253; hit rate 0.006% among 240,000; Potency, µM (titrated, usually from 79.9 µM), inactives show at the highest dose activity change, negative = inhibition, actives largely listed as inhibitors; AID 2112, 2009; human spleen homogenate, 4-MU-alpha-glucoside fluorescence;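 also: potency is read from the fitted curve at half-maximal effect; 0% = enzyme with vehicle and -100% = no enzyme basal signal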
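AC50 values come from Hill-equation fits of concentration-response data, normalized to no-enzyme and full-activity controls. Enzyme source: 1 ug human spleen homogenate; 1 mM fluorogenic 4-MU glucoside, pH 5.0 citrate buffer, 37 C, 40 min.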
GLA inh pH 4.5 – qHTS Assay for Inhibitors of Human alpha-Galactosidase at pH 4.5; purified enzyme, 4-MU-alpha-Gal fluorescence, pH 4.5; activity change, negative = inhibition, % at 105 µM; 230,000 tested, under 10 active;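 also: 0% = full activity with enzyme and -100% = basal without enzyme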
Target sequence (P06280 whole entry, looked up): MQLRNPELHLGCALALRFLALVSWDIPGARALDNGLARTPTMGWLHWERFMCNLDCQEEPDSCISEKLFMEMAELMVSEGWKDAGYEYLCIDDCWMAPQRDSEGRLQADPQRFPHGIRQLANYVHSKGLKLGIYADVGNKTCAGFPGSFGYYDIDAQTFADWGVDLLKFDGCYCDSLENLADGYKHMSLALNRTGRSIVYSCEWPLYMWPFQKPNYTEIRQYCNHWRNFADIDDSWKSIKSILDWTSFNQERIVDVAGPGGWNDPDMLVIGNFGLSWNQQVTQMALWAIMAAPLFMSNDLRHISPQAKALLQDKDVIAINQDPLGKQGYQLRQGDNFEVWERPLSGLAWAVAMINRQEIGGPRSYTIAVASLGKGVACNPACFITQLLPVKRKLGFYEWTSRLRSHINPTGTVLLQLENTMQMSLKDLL
GLA spleen mod – qHTS Assay for Inhibitors and Activators of Human alpha-Galactosidase From Spleen Homogenate. AID 2107, 2009. Potency, µM (doses to about 80 µM), inactives show at the highest dose activity change, negative = inhibition, hits mostly inhibitors. human spleen homogenate, 4MU-alpha-Gal fluorescence, 40 min. hit rate 0.008% among 240,000;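 also: potency is read from the fitted curve at half-maximal effect; 0% = enzyme with vehicle and -100% = no enzyme basal signal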
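Spleen homogenate 1 ug + cpd (titration) + 4-MU-alpha-D-galactopyranoside 1 mM; 37C 40 min; 50 mM citrate/phosphate pH 5.0, 0.01% Tween-20; stop pH 10; fluorescence 365/440; AC50 via Hill.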
* = called active by the depositor; [ ] = remark or other dose. Calls follow the shape of the dose curve; as a rule, active = well fitted curve in the direction sought with a large enough effect; inconclusive = small, poorly fitted or top-dose-only effect, or another doubt; inactive = no such curve, though single readings can be large; an effect the other way counts as inactive or inconclusive.

`CC(C)NC(=S)N/N=C/c1c[nH]c2ccccc12` gave GAA inh -1%, GAA glycogen mod -3%, aGlu spleen mod 7%, GLA inh pH 4.5 -13 and GLA spleen mod 6%.
For COC(=O)[C@@H](NC(=O)N1CCc2nc(-c3ccc(OC)cc3C)c3c(c2C1)CO[C@@H](c1ccccc1)C3)C(C)C the results were aGlu spleen mod 4%[17.4 µM], GLA inh pH 4.5 -4 and GLA spleen mod 2%[17.5 µM].
`CCN(CC)c1cc2c(cc1F)c(=O)c(S(=O)(=O)c1ccc(OC)cc1)cn2Cc1ccccc1` gave GAA glycogen mod -4%[76.3 µM].
C1=Cc2ccccc2Nc2ccccc21 was read as GAA glycogen mod 16µM*, aGlu spleen mod -9%, GLA inh pH 4.5 1 and GLA spleen mod 4%.
For Cc1ccc2c(c1)C(c1ccc(F)cc1)N(C(=O)COc1ccc(Cl)cc1Cl)CC(=O)N2 (centres undefined) the results were GAA glycogen mod 4%[76.3 µM].
Cc1cc(Nc2nc3c(c(=O)n(C)c(=O)n3C)n2C)n(-c2ccc(Cl)cc2)n1 was read as GAA inh -19%, GAA glycogen mod 25µM*, aGlu spleen mod 2%, GLA inh pH 4.5 -6 and GLA spleen mod -2%.
Screening COc1ccc(NC(=S)N2CCCC(c3nc4ccc(C)cc4[nH]3)C2)c(OC)c1 (centres undefined) returned GAA inh -5%, GAA glycogen mod 16µM*, aGlu spleen mod 1%, GLA inh pH 4.5 -16 and GLA spleen mod 9%.
For Cc1cc(Nc2ccccc2)n(-c2ccc(Br)cc2)n1 the results were GAA inh -4%, GAA glycogen mod inconclusive, aGlu spleen mod -10%, GLA inh pH 4.5 -1 and GLA spleen mod -5%.
Screening Cc1cc(Nc2ccc(Cl)cc2)n(-c2ccccc2)n1 returned GAA inh -3%, GAA glycogen mod inconclusive, aGlu spleen mod 15%, GLA inh pH 4.5 -1 and GLA spleen mod 14%.
Cc1cc(C)c2c(-n3cccc3)c(C(=O)NNS(=O)(=O)c3ccc(Cl)cc3)sc2n1 was read as GAA inh -16%, GAA glycogen mod 20µM*, aGlu spleen mod -5%, GLA inh pH 4.5 4 and GLA spleen mod 7%.
For CCCc1cc(=O)[nH]c(Nc2ccc(O)cc2C)n1 the results were GAA glycogen mod 10µM*.
COc1cccc(-c2ccc3ncnc(N(C)C)c3c2)c1 was read as aGlu spleen mod -8% and GLA spleen mod 50µM*.
`CCOc1cc(CNc2ccccc2SC)ccc1O` gave GAA inh -7%, GAA glycogen mod 28µM*, aGlu spleen mod 6%, GLA inh pH 4.5 -5 and GLA spleen mod 6%.
Screening O=c1c(O[C@@H]2O[C@H](CO)[C@@H](O)[C@H](O)[C@H]2O)c(-c2ccc(O)c(O)c2)oc2cc(O)cc(O)c12 returned GAA inh -1%[15.4 µM], GAA glycogen mod 3.5µM*, aGlu spleen mod -10%, GLA inh pH 4.5 -15 and GLA spleen mod -7%.
`COc1cccc(-c2nccc(NCCc3c[nH]c4ccc(OC)cc34)n2)c1` gave aGlu spleen mod -6% and GLA spleen mod inconclusive.
`Cc1[nH]c2ccccc2c1/C=N/NC(=S)NC(C)C` gave GAA inh 2%, GAA glycogen mod 7.9µM*, aGlu spleen mod 4%, GLA inh pH 4.5 -17 and GLA spleen mod 6%.
Screening C/C(N[C@@H]1CSCC1O)=C1/C(=O)CC2[C@@H]1C2(C)C (some centres undefined) returned aGlu spleen mod 6%, GLA inh pH 4.5 0 and GLA spleen mod 0%.
`Cc1ccccc1N1C(=O)CC(N(O)c2ccccc2)C1=O` (centres undefined) gave GAA inh 0%, GAA glycogen mod 4µM*, aGlu spleen mod -2%, GLA inh pH 4.5 4 and GLA spleen mod -7%.
Screening O=C1Cc2cc(S(=O)(=O)N3CCN(c4ccc([N+](=O)[O-])cc4)CC3)ccc2N1 returned GAA glycogen mod 8.2µM*.
`COc1ccc2nc(NC(=O)c3nc(SCc4ccc(F)cc4)ncc3Cl)sc2c1` gave GAA glycogen mod 9%[76.3 µM].
`CC(C)Oc1ccc(CNC(=O)c2ccc(NC(=O)N3CC(C)Sc4ccccc43)cc2)cc1` (centres undefined) gave GAA glycogen mod -7%[76.3 µM].
Oc1ccc(-c2nc3ncccn3c2Nc2ccc3c(c2)OCO3)cc1 was read as GAA inh 5%, GAA glycogen mod 25µM*, aGlu spleen mod -6%, GLA inh pH 4.5 -6 and GLA spleen mod -8%.
For c1ccc(-c2nc3cnccn3c2Nc2ccc3c(c2)OCCO3)cc1 the results were GAA inh -4%, GAA glycogen mod inconclusive, aGlu spleen mod -1%, GLA inh pH 4.5 -4 and GLA spleen mod -1%.
Cc1nn(C)c(C)c1S(=O)(=O)N(CC(=O)NCCc1ccc(Cl)cc1)c1ccc(C(C)C)cc1 was read as GAA glycogen mod 0%[76.3 µM].
`Cc1nc2ncccn2c1-c1csc(Nc2ccc(O)cc2)n1` gave GAA inh -4%, GAA glycogen mod 22µM*, aGlu spleen mod 0%, GLA inh pH 4.5 -3 and GLA spleen mod -1%.
Cc1c(N=Cc2ccc(Cl)o2)c(=O)n(-c2ccccc2)n1C was read as GAA inh -9%, GAA glycogen mod 4.5µM*, aGlu spleen mod 2%, GLA inh pH 4.5 -24 and GLA spleen mod 5%.
Screening Brc1ccc(-c2nc3ncccn3c2NC2CCCCC2)o1 returned GAA inh -8%, GAA glycogen mod 25µM*, aGlu spleen mod 5%, GLA inh pH 4.5 7 and GLA spleen mod 4%.
Screening C[C@@H]1CCC2C(C)(C)C3CC21CC[C@@]3(C)O (some centres undefined) returned aGlu spleen mod 2%, GLA inh pH 4.5 -3 and GLA spleen mod 0%.
`NNC(=O)c1cc2sccc2s1` gave GAA inh 2%, GAA glycogen mod 25µM*, aGlu spleen mod -2%, GLA inh pH 4.5 -8 and GLA spleen mod -7%.
Cc1[nH]c2ccccc2c1/C=N/NS(=O)(=O)c1ccccc1 was read as GAA inh 1%, GAA glycogen mod inconclusive, aGlu spleen mod 11%, GLA inh pH 4.5 -2 and GLA spleen mod 1%.
`COc1ccc(-c2noc(CC(=O)Nc3ccc(Br)cc3C)n2)cc1` gave GAA glycogen mod -1%[76.3 µM].
`COc1cc(/C=N/NC(=O)c2cn(-c3cccc(C)n3)cn2)ccc1O` gave GAA inh -32%, GAA glycogen mod 25µM*, aGlu spleen mod -4%, GLA inh pH 4.5 -14 and GLA spleen mod -6%.
`COc1ccc(S(=O)(=O)Nc2cc(C(C)C)c(O)cc2C)cc1` gave GAA inh -9%, GAA glycogen mod 20µM*, aGlu spleen mod -2%, GLA inh pH 4.5 -6 and GLA spleen mod -1%.

From PubChem BioAssay
